Laboratory results as given in PubChem BioAssay (EPA / NIEHS).
Several values for one entry are separate records, joined by “and”; a condition that tells them apart may be missing. Identical values can stand only once. The source holds several records for some structures; these can differ, active in one and inactive in another. Activity calls are given as the source filed them. How the source made its calls: active means hit-call score of the fitted dose curve at least 0.9, where 1 is the maximum; inactive means score below 0.9.

Key:
[1] = ATG_E_Box_CIS: Attagene CIS-FACTORIAL HepG2 Assay for human Enhancer Box (E-box) (AID 2282936); conditions: HepG2 E-box cis-reporter transcription, actives raise or lower the signal
Method in brief: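 First, HepG2 cells receive multiple cis-regulated reporter constructs by transient transfection. Next, chemicals are applied for 24 h. Finally, reporter mRNA is quantified via RT-PCR and capillary electrophoresis, with DMSO as baseline.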

[2] = ATG_M_61_CIS: Attagene CIS-FACTORIAL HepG2 Assay for M61 Transcription Factor (Internal Marker) (AID 2282937); conditions: HepG2 Attagene CIS-FACTORIAL M61 internal marker reporter; actives raise or lower the signal
Method in brief: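 Background-control endpoint: HepG2 cells with cis-regulated reporter constructs, 24 h exposure, reporter mRNA detected via fluorescent primer extension and capillary electrophoresis; values from bidirectional fitting with DMSO baseline.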

[3] = ATG_EGR_CIS: Attagene CIS-FACTORIAL HepG2 Assay for human Early Growth Response 1 (EGR1) (AID 2282938); conditions: HepG2 Attagene CIS-FACTORIAL EGR reporter mRNA; actives raise or lower the signal
Method in brief: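 Endpoint derived by bidirectional fitting versus DMSO vehicle. Method: cis-promoter reporter units transfected into HepG2, 24 h dosing, RNA isolation, RT-PCR with 6-FAM primer extension and HpaI digestion, then capillary electrophoresis fluorescence detection.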

[4] = ATG_M_19_CIS: Attagene CIS-FACTORIAL HepG2 Assay for M19 Transcription Factor (Internal Marker) (AID 2282939); conditions: HepG2 Attagene CIS-FACTORIAL M19 internal marker reporter; actives raise or lower the signal
Method in brief: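 HepG2, MRTU transient transfection, 24 h dosing. Total RNA → RT-PCR → 6-FAM primer extension → HpaI digest → CE fluorescence. Bidirectional curve fit, DMSO negative control.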

[5] = ATG_Ets_CIS: Attagene CIS-FACTORIAL HepG2 Assay for human Erythroblast Transformation Specific (ETS) (AID 2282941); conditions: HepG2 ETS cis-reporter transcription, actives raise or lower the signal
Method in brief: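 Human HepG2 hepatoma cells were transiently transfected with promoter-driven reporter constructs and treated for 24 hours. Reporter transcripts were quantified by RT-PCR with fluorescent primer extension; bidirectional curve fitting used DMSO as reference.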

[6] = target: Hepatocyte nuclear factor 3-beta (Homo sapiens) (UniProt Q9Y261); assay: ATG_FoxA2_CIS: Attagene CIS-FACTORIAL HepG2 Assay for human Forkhead box A2 (FOXA2) (AID 2282942); conditions: HepG2 cis-reporter transcription factor activity, 24 h; actives raise or lower the signal
Method in brief: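 Measured: reporter mRNA induction or loss in HepG2 transiently carrying multiple cis-regulated reporter units, 24 h after dosing. Quantified by RT-PCR plus capillary electrophoresis, normalised to DMSO.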

[7] = ATG_GATA_CIS: Attagene CIS-FACTORIAL HepG2 Assay for human GATA Binding Protein (AID 2282944); conditions: HepG2 GATA cis-element reporter, Attagene multiplex mRNA; actives raise or lower the signal
Method in brief: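 Cells: HepG2, transiently transfected with cis-regulated reporter transcription units. Exposure: 24 h. Detection: RT-PCR plus capillary electrophoresis of FAM-labeled fragments. Analysis: bidirectional, DMSO as baseline.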

[8] = ATG_GLI_CIS: Attagene CIS-FACTORIAL HepG2 Assay for human Zinc Finger Protein GLI1 (AID 2282945); conditions: HepG2, Attagene cis-factorial reporter mRNA, GLI element; actives raise or lower the signal
Method in brief: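 Transiently transfected HepG2 cells report endogenous transcription factor activity via cis-element-driven reporter units. After 24 h compound exposure, reporter mRNA was measured by RT-PCR with capillary electrophoresis; bidirectional fitting against DMSO baseline.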

[9] = target: Bile acid receptor (Homo sapiens) (UniProt Q96RI1); assay: ATG_IR1_CIS: Attagene CIS-FACTORIAL HepG2 Assay for human Nuclear Receptor Subfamily 1 Group H Member 4 (NR1H4), IR1 submotif (AID 2282946); conditions: IR1 reporter transcription, actives raise or lower the signal
Method in brief: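 HepG2 cells transiently transfected with multiple cis-promoter-driven reporter units to measure endogenous transcription factor activity; 24 h exposure. Reporter mRNA read by RT-PCR, FAM labelling, HpaI digestion and capillary electrophoresis. Bidirectional fit versus DMSO.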

[10] = ATG_GRE_CIS: Attagene CIS-FACTORIAL HepG2 Assay for human Glucocorticoid Response Elements (GRE) (AID 2282947); conditions: HepG2 GRE cis-reporter, Attagene multiplex mRNA; actives raise or lower the signal
Method in brief: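 Endogenous transcription factor activity is read through cis-element reporter constructs transiently transfected into HepG2 cells. After 24 h treatment, labelled RT-PCR products are resolved by capillary electrophoresis; DMSO sets baseline for bidirectional curve fitting.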

[11] = ATG_ISRE_CIS: Attagene CIS-FACTORIAL HepG2 Assay for human Interferon Regulatory Factor 1 (IRF1) binding to an Interferon-Stimulated Response Element (ISRE) (AID 2282948); conditions: HepG2 ISRE cis-reporter (Attagene), mRNA transcription readout; actives raise or lower the signal
Method in brief: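 Cell-based cis-reporter assay; HepG2; 24 h exposure; reporter mRNA by RT-PCR plus capillary electrophoresis fluorescence; activity in either direction scored relative to DMSO.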

[12] = ATG_M_32_CIS: Attagene CIS-FACTORIAL HepG2 Assay for M32 Transcription Factor (Internal Marker) (AID 2282949); conditions: HepG2 Attagene cis-factorial M32 reporter, mRNA; actives raise or lower the signal;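 further: background control marker of the multiplexed CIS panel rather than a real target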
Method in brief: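 Internal background marker read-out: RT-PCR/capillary electrophoresis fluorescence of reporter transcripts from transiently transfected HepG2 cells after 24 h chemical exposure. Activity fitted bidirectionally relative to DMSO negative control.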

[13] = ATG_M_06_CIS: Attagene CIS-FACTORIAL HepG2 Assay for M06 Transcription Factor (Internal Marker) (AID 2282950); conditions: HepG2 Attagene CIS-FACTORIAL M06 internal marker reporter; actives raise or lower the signal
Method in brief: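 Measured 24 h post-dosing in transiently transfected HepG2 cells, this internal-marker endpoint reports reporter mRNA via RT-PCR with fluorescent primer extension and capillary electrophoresis. DMSO served as negative control and baseline for bidirectional fitting.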

[14] = target: Hypoxia-inducible factor 1-alpha (Homo sapiens) (UniProt Q16665); assay: ATG_HIF1a_CIS: Attagene CIS-FACTORIAL HepG2 Assay for human Hypoxia Inducible Factor 1 (HIF1A) (AID 2282951); conditions: HepG2 Attagene cis-factorial HIF1a reporter transcription; actives raise or lower the signal
Method in brief: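 Dosed 24 h, transfected HepG2 cells yielded total RNA whose reporter transcripts were RT-PCR-amplified and sized by capillary electrophoresis using fluorescent labelling; DMSO defined baseline, with gain and loss of signal both fitted.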

[15] = target: Hepatocyte nuclear factor 6 (Homo sapiens) (UniProt Q9UBC0); assay: ATG_HNF6_CIS: Attagene CIS-FACTORIAL HepG2 Assay for human Hepatocyte Nuclear Factor 6 (HNF6) (AID 2282952); conditions: HepG2 Attagene cis-factorial HNF6 reporter transcription; actives raise or lower the signal
Method in brief: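 Reporter mRNA induction or loss in HepG2 after 24 h exposure; transient cis-MRTU transfection; fragments quantified by capillary electrophoresis; bidirectional analysis, DMSO as negative control.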

[16] = target: Heat shock factor protein 1 (Homo sapiens) (UniProt Q00613); assay: ATG_HSE_CIS: Attagene CIS-FACTORIAL HepG2 Assay for human Heat Shock Transcription Factor 1 (HSE) (AID 2282953); conditions: HepG2 HSE cis-reporter, Attagene RNA transcription; actives raise or lower the signal
Method in brief: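 Reporter mRNA induction in HepG2 is measured 24 h after dosing, using transiently transfected multiplexed cis-regulated reporter units. Signal comes from capillary electrophoresis of labelled RT-PCR products, with DMSO as negative control.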

[17] = ATG_MRE_CIS: Attagene CIS-FACTORIAL HepG2 Assay for human Metal Responsive Element (MRE) (AID 2282954); conditions: HepG2 MRE cis-reporter transcription, Attagene multiplex; actives raise or lower the signal
Method in brief: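 Fluorescent reporter fragments separated by capillary electrophoresis give mRNA induction for the MRE unit after 24 h treatment of transfected HepG2 cells. Endogenous transcription-factor activity is read; DMSO serves as negative control and baseline.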

[18] = ATG_PBREM_CIS: Attagene CIS-FACTORIAL HepG2 Assay for human Phenobarbital-responsive Enhancer Module (PBREM) (AID 2282955); conditions: HepG2 PBREM cis-reporter, Attagene multiplexed transcription; actives raise or lower the signal
Method in brief: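 Transfected liver-derived HepG2 cells exposed 24 h; PBREM reporter transcript quantified via RT-PCR and capillary electrophoresis, with activity in either direction referenced to DMSO.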

[19] = target: Paired box protein Pax-6 (Homo sapiens) (UniProt P26367); assay: ATG_Pax6_CIS: Attagene CIS-FACTORIAL HepG2 Assay for human Paired Box 6 (PAX6) (AID 2282956); conditions: HepG2 CIS-FACTORIAL PAX6 reporter transcription, RNA readout; actives raise or lower the signal
Method in brief: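 Multiplexed cis-reporter HepG2 system; 24 h treatment; reporter mRNA read by RT-PCR/CE fluorescence; bidirectional fit vs DMSO.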

[20] = ATG_FoxO_CIS: Attagene CIS-FACTORIAL HepG2 Assay for human Forkhead box O (FoxO) (AID 2282943); conditions: HepG2 Attagene cis-reporter, FoxO element, mRNA; actives raise or lower the signal
Method in brief: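 Transfected HepG2 reporter cells exposed to test chemical for 24 h; reporter RNA measured by reverse transcription, PCR and fluorescent capillary electrophoresis; curves fitted for increases and decreases against DMSO.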

Measured: AC50

Sequence of Paired box protein Pax-6 (Homo sapiens) (P26367 whole entry, looked up): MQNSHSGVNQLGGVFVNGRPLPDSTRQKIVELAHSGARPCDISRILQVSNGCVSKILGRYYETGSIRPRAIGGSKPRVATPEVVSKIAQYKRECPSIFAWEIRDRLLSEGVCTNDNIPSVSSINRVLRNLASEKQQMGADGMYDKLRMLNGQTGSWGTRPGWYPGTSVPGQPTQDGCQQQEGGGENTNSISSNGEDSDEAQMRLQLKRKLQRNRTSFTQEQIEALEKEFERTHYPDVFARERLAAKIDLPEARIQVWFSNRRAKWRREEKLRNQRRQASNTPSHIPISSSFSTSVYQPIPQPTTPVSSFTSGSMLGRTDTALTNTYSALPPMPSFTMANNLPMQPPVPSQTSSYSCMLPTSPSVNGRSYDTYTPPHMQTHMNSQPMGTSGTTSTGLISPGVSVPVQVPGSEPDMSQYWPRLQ
Sequence of Hepatocyte nuclear factor 3-beta (Homo sapiens) (Q9Y261 whole entry, looked up): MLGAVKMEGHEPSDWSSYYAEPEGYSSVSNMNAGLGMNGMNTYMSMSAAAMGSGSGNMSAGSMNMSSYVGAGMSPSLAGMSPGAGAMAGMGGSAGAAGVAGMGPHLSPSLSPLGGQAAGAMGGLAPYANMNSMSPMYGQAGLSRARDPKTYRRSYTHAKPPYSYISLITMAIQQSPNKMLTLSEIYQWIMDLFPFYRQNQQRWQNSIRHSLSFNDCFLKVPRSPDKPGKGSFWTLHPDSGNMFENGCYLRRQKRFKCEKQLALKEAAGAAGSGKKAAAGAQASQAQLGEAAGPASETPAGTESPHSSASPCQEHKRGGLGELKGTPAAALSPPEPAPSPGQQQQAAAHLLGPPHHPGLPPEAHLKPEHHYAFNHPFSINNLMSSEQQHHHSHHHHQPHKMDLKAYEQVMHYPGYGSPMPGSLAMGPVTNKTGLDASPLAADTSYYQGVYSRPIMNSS
Sequence of Bile acid receptor (Homo sapiens) (Q96RI1 whole entry, looked up): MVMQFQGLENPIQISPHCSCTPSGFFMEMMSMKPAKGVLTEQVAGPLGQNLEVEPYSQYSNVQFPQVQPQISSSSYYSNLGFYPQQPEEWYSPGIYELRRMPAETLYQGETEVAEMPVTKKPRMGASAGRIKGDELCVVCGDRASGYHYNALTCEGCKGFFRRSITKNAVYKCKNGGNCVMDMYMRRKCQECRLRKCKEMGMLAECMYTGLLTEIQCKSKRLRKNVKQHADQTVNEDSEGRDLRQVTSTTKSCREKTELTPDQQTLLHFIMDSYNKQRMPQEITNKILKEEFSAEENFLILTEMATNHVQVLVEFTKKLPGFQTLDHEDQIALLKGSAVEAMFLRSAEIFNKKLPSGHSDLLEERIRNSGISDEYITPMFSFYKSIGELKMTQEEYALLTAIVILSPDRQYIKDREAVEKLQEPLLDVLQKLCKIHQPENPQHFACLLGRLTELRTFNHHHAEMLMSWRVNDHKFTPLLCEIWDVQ
Sequence of Hepatocyte nuclear factor 6 (Homo sapiens) (Q9UBC0 whole entry, looked up, the tested form may be a part): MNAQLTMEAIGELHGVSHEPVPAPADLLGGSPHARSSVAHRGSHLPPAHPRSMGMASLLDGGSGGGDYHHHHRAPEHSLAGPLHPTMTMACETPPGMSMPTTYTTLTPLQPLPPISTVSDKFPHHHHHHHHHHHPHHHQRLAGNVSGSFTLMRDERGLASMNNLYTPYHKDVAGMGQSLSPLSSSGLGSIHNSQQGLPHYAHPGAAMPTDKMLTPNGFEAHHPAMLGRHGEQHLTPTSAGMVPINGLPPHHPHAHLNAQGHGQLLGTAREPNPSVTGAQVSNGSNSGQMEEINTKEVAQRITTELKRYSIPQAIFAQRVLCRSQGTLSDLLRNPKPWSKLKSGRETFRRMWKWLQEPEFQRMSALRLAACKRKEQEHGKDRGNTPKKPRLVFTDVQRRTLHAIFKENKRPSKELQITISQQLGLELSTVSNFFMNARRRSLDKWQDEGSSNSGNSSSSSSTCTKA
Sequence of Heat shock factor protein 1 (Homo sapiens) (Q00613 whole entry, looked up): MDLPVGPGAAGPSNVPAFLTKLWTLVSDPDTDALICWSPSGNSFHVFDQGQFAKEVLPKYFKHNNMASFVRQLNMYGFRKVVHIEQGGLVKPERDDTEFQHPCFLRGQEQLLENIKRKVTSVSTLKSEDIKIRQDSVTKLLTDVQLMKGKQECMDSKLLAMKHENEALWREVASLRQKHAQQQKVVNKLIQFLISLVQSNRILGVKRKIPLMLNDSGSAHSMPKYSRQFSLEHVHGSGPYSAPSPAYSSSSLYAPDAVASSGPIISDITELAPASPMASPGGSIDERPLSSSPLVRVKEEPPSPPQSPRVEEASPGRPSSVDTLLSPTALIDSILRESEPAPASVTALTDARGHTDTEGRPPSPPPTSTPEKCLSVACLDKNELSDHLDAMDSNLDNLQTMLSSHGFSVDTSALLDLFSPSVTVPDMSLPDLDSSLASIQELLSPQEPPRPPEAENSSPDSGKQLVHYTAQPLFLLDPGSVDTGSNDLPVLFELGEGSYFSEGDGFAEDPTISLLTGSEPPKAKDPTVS
Sequence of Hypoxia-inducible factor 1-alpha (Homo sapiens) (Q16665 whole entry, looked up): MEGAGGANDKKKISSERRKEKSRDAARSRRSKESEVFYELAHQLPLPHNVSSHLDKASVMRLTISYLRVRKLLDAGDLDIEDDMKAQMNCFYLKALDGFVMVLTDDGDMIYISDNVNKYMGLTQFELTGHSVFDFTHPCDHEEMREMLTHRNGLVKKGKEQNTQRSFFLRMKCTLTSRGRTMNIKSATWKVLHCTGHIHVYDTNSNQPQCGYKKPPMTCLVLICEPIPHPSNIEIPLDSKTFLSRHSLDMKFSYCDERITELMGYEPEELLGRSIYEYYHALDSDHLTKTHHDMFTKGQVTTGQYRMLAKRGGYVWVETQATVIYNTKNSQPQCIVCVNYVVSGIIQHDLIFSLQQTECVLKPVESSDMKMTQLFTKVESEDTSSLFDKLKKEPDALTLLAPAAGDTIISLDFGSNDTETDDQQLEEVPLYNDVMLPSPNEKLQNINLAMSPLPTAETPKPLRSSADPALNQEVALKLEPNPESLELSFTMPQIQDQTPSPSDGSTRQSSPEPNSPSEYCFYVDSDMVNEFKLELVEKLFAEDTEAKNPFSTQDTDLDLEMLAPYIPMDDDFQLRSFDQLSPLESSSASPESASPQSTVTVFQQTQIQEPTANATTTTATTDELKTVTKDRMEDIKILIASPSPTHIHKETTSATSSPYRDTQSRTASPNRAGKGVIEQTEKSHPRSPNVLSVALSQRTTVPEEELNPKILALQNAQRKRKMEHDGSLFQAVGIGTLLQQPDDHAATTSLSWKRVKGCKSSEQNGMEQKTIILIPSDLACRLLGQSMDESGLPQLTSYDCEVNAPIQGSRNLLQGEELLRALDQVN

O=P(OCCCl)(OCCCl)OCCCl
not listed: [20]
inactive: all other assays above

O=[N+]([O-])C(Br)(CO)CO
active: [3] 100 µM | [8] 169 µM | [11] 164 µM | [14] 25 µM | [16] 158 µM | [19] 100 µM
not listed: [10]
inactive: all other assays above

CCNS(=O)(=O)C(F)(F)C(F)(F)C(F)(F)C(F)(F)C(F)(F)C(F)(F)C(F)(F)C(F)(F)F
active: [3] 96.5 µM | [7] 138 µM | [8] 96.5 µM | [16] 130 µM and 218 µM and 80.8 µM | [17] 114 µM and 150 µM | [18] 96.5 µM and 61.9 µM and 34.7 µM | [19] 96.5 µM
inactive: [1] | [2] | [3] | [5] | [6] | [20] | [7] | [8] | [9] | [11] | [12] | [13] | [15] | [17] | [19]
